The source of these data is the supplement of paper PMC10933113.

Where a name gives a salt, the structure may show the parent alone. ± gives the uncertainty stated by the source.

This assay has as its system THP-1. The experiment in a line: CD54 surface expression induction over DMSO control (% over DMSO); higher = stronger dendritic cell activation. As to conditions: exposure time: 24 h. How it is done:
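hCLAT-like CD54 and CD86 surface expression on THP1 cells after 24 h exposure at a single concentration (highest non-cytotoxic concentration, or 100-200 µM if not cytotoxic). Flow cytometry (iQue) was run on 5,000 live cells.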
Take `COC(=O)CCCCCCCC(=O)OC` [Dimethyl nonanedioate] (200 µM): the “CD54 surface expression induction” value is -1.14 ± 2.1.
The same measure for `[Cl][Bi]([Cl])([c]1ccccc1)([c]1ccccc1)[c]1ccccc1` [Triphenylbismuthine dichloride] (10 µM): 15.8 ± 5.
`CCCCCOc1ccccc1/C(=C\SC)n1ccnc1` [Neticonazole] (100 µM): the “CD54 surface expression induction” value is 17.2 ± 5.
The figure for `COc1ccc(-c2cc(=S)ss2)cc1` [Anethole trithione] (100 µM) is -12.4 ± 13; for `CCCCCCCC(=O)Oc1c(Br)cc(C#N)cc1Br` [Bromoxynil octanoate] (100 µM) it is -3.81 ± 2.4.
The figure for `Clc1nc(C(Cl)(Cl)Cl)c(Cl)c(Cl)c1Cl` [2,3,4,5-Tetrachloro-6-(trichloromethyl)pyridine] (10 µM) is -4.98 ± 3.6; for `Oc1ccc2cc(SSc3ccc4cc(O)ccc4c3)ccc2c1` [6-Hydroxy-2-naphthyl disulfide] (100 µM) it is 71.9 ± 1.4.
Turning to `CC(C)c1ccc2oc3nc(N)c(C(=O)O)cc3c(=O)c2c1` [Amlexanox] (100 µM), the “CD54 surface expression induction” value was -5.95 ± 2.7.
With `CC(C)CC(NC(=O)OCC1c2ccccc2-c2ccccc21)C(=O)O` (stereo in doubt) [N-(9-Fluorenylmethoxycarbonyl)-L-leucine] (100 µM), the “CD54 surface expression induction” value was -11.5 ± 0.49.
The figure for `CCOc1ccc2nc3cc(N)ccc3c(N)c2c1` [Ethacridine lactate monohydrate] (200 µM) is -29.7 ± 6.5; for `COc1ccc2cc(CCC(C)=O)ccc2c1` [Nabumetone] (100 µM) it is -12.2 ± 1.2.
The same measure for `CC1COc2ccccc2N1C(=O)C(Cl)Cl` (stereo not given) [Benoxacor] (10 µM): 13.4 ± 3.8; for `Clc1ccc(C(Cn2ccnc2)OCc2c(Cl)cccc2Cl)c(Cl)c1` (stereo not given) [Isoconazole] (100 µM): 56.6 ± 9.5.
The figure for `Cc1cccc(N(C)C(=S)Oc2ccc3c(c2)C2CCC3C2)c1` (stereo not given) [Tolciclate] (100 µM) is 1.18 ± 1.2; for `CC(=O)C1(C)CC2=C(CCCC2(C)C)CC1C` (stereo not given) (100 µM) it is 4.57 ± 4.8; for `CC(C)(C)OC(=O)c1ccc(O)cc1` [tert-Butyl 4-hydroxybenzoate] (100 µM) it is 1.75 ± 0.96.
On to `C=CC(=O)OCCOC(=O)CCC(=O)O` [4-[2-(Acryloyloxy)ethoxy]-4-oxobutanoic acid] (200 µM), for which the “CD54 surface expression induction” value is -1.6 ± 8.8.
As for `CCCCNC(=S)NCCCC` [N,N'-Dibutylthiourea] (10 µM), the “CD54 surface expression induction” value is -6.77 ± 3.8.
Take `Cc1c2ccccc2c(C)c2c1ccc1ccccc12` [7,12-Dimethylbenzanthracene] (10 µM): the “CD54 surface expression induction” value was -22 ± 12.
`c1ccc(SCCSc2ccccc2)cc1` [1,2-Bis(phenylthio)ethane] (100 µM): the “CD54 surface expression induction” value was -6.44 ± 3.
The figure for `CNc1ccc(O)cc1` [4-(Methylamino)phenol Sulfate] (10 µM) is 17.6 ± 8.6.
Take `Sc1nc2ccccc2s1` [2-Mercaptobenzothiazole] (100 µM): the “CD54 surface expression induction” value is -13.7 ± 14.
The figure for `O=[N+]([O-])c1cc(Cl)c(Cl)c(Cl)c1Cl` [2,3,4,5-Tetrachloronitrobenzene] (10 µM) is -4.73 ± 2.7.
Regarding `Nc1nnc(-c2ccc([N+](=O)[O-])o2)o1` [2-Amino-5-(5-nitro-2-furyl)-1,3,4-oxadiazole] (10 µM), the “CD54 surface expression induction” value was -7.68 ± 3.2.
In the case of `Nc1ncn([C@@H]2O[C@H](CO)[C@@H](O)[C@H]2O)c(=O)n1` [5-Azacytidine] (10 µM), the “CD54 surface expression induction” value is -4.02 ± 3.5.
With `Oc1ccc2ccccc2c1N=Nc1ccccc1` [C.I. Solvent Yellow 14] (200 µM), the “CD54 surface expression induction” value is -0.27 ± 5.9.
Regarding `CO[C@@H]1[C@H](OC(=O)/C=C/C=C/C=C/C=C/C(=O)O)CC[C@]2(CO2)[C@H]1[C@@]1(C)O[C@@H]1CC=C(C)C` [Fumagillin] (100 µM), the “CD54 surface expression induction” value is 4.2 ± 4.4.
As for `CCCCCCCCCCCCCC[N+](C)(C)C` [Tetradonium bromide] (10 µM), the “CD54 surface expression induction” value came to 17.7 ± 3.4.
Regarding `O=C1OC(OC(=O)c2cccnc2Nc2cccc(C(F)(F)F)c2)c2ccccc21` (stereo not given) [Talniflumate] (100 µM), the “CD54 surface expression induction” value came to 1.7 ± 0.62.
On to `CC(O)C#CC(C)O` (stereo not given) [Hex-3-yne-2,5-diol] (10 µM), for which the “CD54 surface expression induction” value was 6.05 ± 3.8.
With `O=C1Nc2ccccc2C1(c1ccc(O)cc1)c1ccc(O)cc1` [Oxyphenisatin] (100 µM), the “CD54 surface expression induction” value stood at 15.6 ± 12.
The figure for `COc1ccc(C(=O)c2ccc(C)cc2)c(O)c1` [Mexenone] (300 µM) is -5.78 ± 3.4.
With `Cc1ccc2c(c1[N+](=O)[O-])C(=O)c1ccccc1C2=O` [2-Methyl-1-nitroanthraquinone] (10 µM), the “CD54 surface expression induction” value was 4.18 ± 2.8.
The figure for `CC1=C(/C=C/C(C)=C/C=C/C(C)=C/C=O)C(C)(C)CCC1` [13-cis-Retinal (Vitamin A aldehyde)] (100 µM) is 188 ± 9.3.
Regarding `COc1cc(/C=C2\CCC/C(=C\c3ccc(O)c(OC)c3)C2=O)ccc1O` [Cyclovalone] (10 µM), the “CD54 surface expression induction” value is -1.01 ± 3.
Take `Nc1cc(Cl)c(O)c(Cl)c1` [4-Amino-2,6-dichlorophenol] (100 µM): the “CD54 surface expression induction” value amounted to 18 ± 2.
The same measure for `C/C=C1\C(=O)C[C@H]2[C@@H]3CCC4=CC(=O)CC[C@]4(C)[C@H]3CC[C@]12C` [Guggulsterone Z] (100 µM): -3.76 ± 3.3.
The same measure for `CCC1OCC(COc2ccc(Oc3ccccc3)cc2)O1` (stereo not given) [Diofenolan] (10 µM): -6.06 ± 5.8; for `O=c1cc(-c2ccccc2)oc2ccccc12` [Flavone] (200 µM): 62.9 ± 14.
As to `O=C(O)c1cn(C2CC2)c2cc(N3CCNCC3)c(F)cc2c1=O` [Ciprofloxacin] (100 µM), the “CD54 surface expression induction” value was -14.9 ± 5.8.
